In all, about 110,000 compounds went through this assay and about 1,400 (1.3%) were called active. Shown is part of a subset that was picked to be rich in actives. A number with no mark means an inactive call.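 The calls were made as follows: active = Z score or B-score, a plate-position-corrected score, falls beyond the plate's 99.7% confidence bounds, in either direction; inactive = both scores lie inside the 99.7% bounds.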
target: Sodium-dependent dopamine transporter (Homo sapiens) (UniProt Q01959); test: changed hDAT dopamine uptake under cocaine IC80, either direction, primary screen, cocaine antagonist project, cell-based, LLC-PK1 hDAT, [14C]-dopamine uptake, MLSMR (AID 449768); settings: LLC-PK1 hDAT cells, [14C]-dopamine uptake with cocaine IC80; at 10 µM; actives deviate in either direction;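 also: scored against the spread of the other compound wells on the same plate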
Sequence (Q01959 whole entry, looked up): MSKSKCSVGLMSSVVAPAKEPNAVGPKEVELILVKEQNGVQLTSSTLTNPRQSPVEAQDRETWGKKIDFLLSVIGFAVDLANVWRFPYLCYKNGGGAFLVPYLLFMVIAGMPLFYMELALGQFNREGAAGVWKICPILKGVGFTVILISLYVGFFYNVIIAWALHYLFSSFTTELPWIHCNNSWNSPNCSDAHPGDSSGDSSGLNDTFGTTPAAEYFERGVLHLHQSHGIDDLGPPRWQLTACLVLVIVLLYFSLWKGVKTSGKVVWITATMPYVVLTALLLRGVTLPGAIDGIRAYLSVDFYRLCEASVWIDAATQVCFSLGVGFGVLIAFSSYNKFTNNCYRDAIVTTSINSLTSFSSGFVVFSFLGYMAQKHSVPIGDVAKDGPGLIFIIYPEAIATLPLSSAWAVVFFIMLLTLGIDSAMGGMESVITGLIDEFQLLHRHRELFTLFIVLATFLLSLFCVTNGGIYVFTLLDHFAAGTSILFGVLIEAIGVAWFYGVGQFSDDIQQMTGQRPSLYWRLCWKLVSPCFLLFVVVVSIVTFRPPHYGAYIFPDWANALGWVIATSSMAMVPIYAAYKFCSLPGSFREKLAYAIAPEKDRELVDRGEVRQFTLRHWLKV

Row | SMILES | B-score
1 | COC(=O)CCCC1=CC2=CC(=O)C(C)(OC(=O)c3cccs3)C(=O)C2=CN1c1cccc(C#N)c1 (stereo unspecified) | -2.03
2 | COc1ccc2nc(NC(=O)c3ccc(Br)s3)sc2c1 | -2.65 (active)
3 | C[C@H]1CC[C@]2(O[C@@H](CCO)C[C@@H](O)[C@@H]2O)O1 | 0.279
4 | COC(=O)CCCC1=CC2=CC(=O)C(C)(OC(=O)c3cccs3)C(=O)C2=CN1CC1CC1 (stereo unspecified) | -0.726
5 | c1ccc(-n2ncc3c(N4CCCC4)ncnc32)cc1 | 0.432
6 | N/C(=N\OC(=O)Nc1ccc(Cl)c(Cl)c1)c1ncc(C(F)(F)F)cc1Cl | 0.438
7 | CC(Sc1nc2c([nH]c3ccccc32)c(=O)n1C)c1ccccc1 (stereo unspecified) | 0.73
8 | CC(C)(C)Oc1ccccc1Nc1nc(NCCO)nc(N2CCCC2)n1 | 1.65
9 | CN1CCN(C(CNS(=O)(=O)c2cccs2)c2cccnc2)CC1 (stereo unspecified) | -0.00301
10 | CC1(c2nnc(-c3ccncc3)o2)CC(c2cccnc2)=NO1 (stereo unspecified) | -0.313
11 | Cc1ccc(Cn2nnc3c(=O)n(CC(=O)N4CCCCC4)cnc32)cc1 | 0.247
12 | CCN1C(=O)N[C@@H](CCc2ccccc2)C(C(=O)OC)=C1C | 0.0945
13 | Cc1nnc2sc(-c3ccco3)nn12 | -0.595
14 | CCC(=O)Nc1cccc(C2=NOC3(C2)C[C@@H](C(N)=O)N(C(=O)c2cc([N+](=O)[O-])cc([N+](=O)[O-])c2C)C3)c1 (stereo partly specified) | -0.0284
15 | CC(=O)Nc1ccc(NC(=O)c2sc3nc4c(c(-c5ccc(C)cc5)c3c2N)CCC4)cc1 | -0.372
16 | O=C(Nc1ccc(S(=O)(=O)N2CCc3ccccc3C2)cc1)c1ccccc1 | -0.732
17 | CC(=O)Nc1sc2c(c1C(c1cccc(F)c1)N1CCN(CCO)CC1)CCCC2 (stereo unspecified) | 0.298
18 | CCO[C@H]1OC(C(=O)N2CCN(Cc3ccccc3)CC2)=C[C@@H](c2cn(C(C)=O)c3ccccc23)[C@@H]1CCCO | -0.181
19 | CCCCOC(=O)Nc1nccs1 | 16.3 (active)
20 | COc1ccc(SCCN2CCN(CC(C)C)CCC2=O)cc1 | -0.972
21 | CC(=O)Nc1ccc(NC(=O)CSCc2cnn(-c3ccccc3)c2-n2cccc2)cc1 | 0.28
22 | O=C(Cn1cnc2c(nnn2Cc2ccc(F)cc2)c1=O)NCc1ccc2c(c1)OCO2 | -8.17 (active)
23 | NC1=NC[C@@H](Cc2ccc(O)cc2)N1CC1CCCCC1 | 0.203

Row | SMILES | B-score
24 | O=c1[nH]snc1-c1c(Cl)cccc1Cl | 1.69
25 | COC(C[C@@H](O)C[C@H](O)[C@H](C)OCc1ccccc1)OC | 0.0993
26 | O=C(Nc1cccc(-c2nc3ncccc3o2)c1)c1ccco1 | 0.346
27 | C/C=C(/C)C(=O)Nc1cccc(C2=NOC3(C2)C[C@@H](C(N)=O)N(C(=O)C2(C)CC2)C3)c1 (stereo partly specified) | -0.445
28 | CC(C)C[C@H](CO)Nc1nc(N(C)c2cccc(Cl)c2)c2ncn(C(C)C)c2n1 | 2.72 (active)
29 | CCCOc1ccc(C2C(C(=O)c3ccc(C)o3)=C(O)C(=O)N2CCCn2ccnc2)cc1 (stereo unspecified) | 0.735
30 | Cc1ccc(CNC(=O)c2ccc3c(c2)S(=O)(=O)c2ccccc2C3=O)cc1 | 0.00832
31 | Cc1cccc(Nc2nc(NCCO)nc(N3CCCC3)n2)c1 | 1.01
32 | COC(=O)c1ccc(C(NC(=O)OCc2ccccc2)/C(F)=C/[C@@H](C)C(=O)O)cc1 (stereo partly specified) | -0.297
33 | Cc1ccc(NC(=S)NCCN2CCOCC2)cc1 | -0.206
34 | CCOc1cc(-c2noc(CCC(=O)N3CCOCC3)n2)ccc1OC | 2.65 (active)
35 | CCOC(=O)c1sc(NC(=O)CSc2nc3c(c(=O)n2-c2ccccc2)SCC3)c(C(=O)OCC)c1C | 0.723
36 | CCc1ccc(NC(=O)CSc2nc3ccccc3c(=O)n2CCN2CCOCC2)cc1 | 0.477
37 | Cc1ccc(S(=O)(=O)C(C#N)c2nc3ccccc3nc2N2CCCC2)cc1C (stereo unspecified) | 1.69
38 | CC/C=C/C(=O)N1CC2(CC(c3cccc(NC(=O)CC)c3)=NO2)C[C@H]1C(N)=O (stereo partly specified) | 0.271
39 | COC(=O)c1ccc(NC(=O)C23CC4CC(C2)CC(n2cnc(Cl)n2)(C4)C3)cc1 | -1.17
40 | COc1ccc(F)cc1S(=O)(=O)Nc1ccc2c(c1)OCO2 | -0.037
41 | CCS(=O)(=O)Nc1cc(C(=O)OC)ccc1C(=O)OC | 6.13 (active)
42 | COc1ccc(NC(=O)ON=C2c3ccccc3-c3ccccc32)cc1 | 3.84 (active)
43 | Cc1ccc(OCC(=O)Nc2ccc(-c3nc4ncccc4o3)cc2)cc1 | -8.77 (active)
44 | COc1ccc(CCNC(=O)CCCCn2c(=O)[nH]c3ccccc3c2=O)cc1OC | 0.579
45 | CCOC(=O)C1=C(C)Nc2sc(C(=O)c3ccc(Br)cc3)c(N)c2C1c1ccc(C(=O)OC)cc1 (stereo unspecified) | 2.41 (active)
46 | Cc1noc(C)c1CSCC(=O)Nc1nc2ccc(Oc3ccccc3)cc2s1 | 3.18 (active)

Reference: PubChem BioAssay AID449768 (Vanderbilt High Throughput Screening Facility, 2010)
